The results in this text go back to publication PMC7862700, “An all-to-all approach to the identification of sequence-specific readers for epigenetic DNA modifications on cytosine”.

Common to all, as to assay: DAPPL (digital affinity profiling via proximity ligation, sequencing); 10 mM Tris-HCl pH 7.5, 50 mM NaCl, 1 mM DTT, 4% glycerol, room temperature, 30 min; GST-TFs on glutathione beads, 16-mer random dsDNA library, 0.1% formaldehyde crosslink after washing; high values mean tight binding
Holding throughout (conditions): protein: recombinant; tags: N-terminal GST; dsDNA, one strand shown

For one test, the target named is T1, ERF (Homo sapiens, UniProt P50548 1-548).
T1 sequence: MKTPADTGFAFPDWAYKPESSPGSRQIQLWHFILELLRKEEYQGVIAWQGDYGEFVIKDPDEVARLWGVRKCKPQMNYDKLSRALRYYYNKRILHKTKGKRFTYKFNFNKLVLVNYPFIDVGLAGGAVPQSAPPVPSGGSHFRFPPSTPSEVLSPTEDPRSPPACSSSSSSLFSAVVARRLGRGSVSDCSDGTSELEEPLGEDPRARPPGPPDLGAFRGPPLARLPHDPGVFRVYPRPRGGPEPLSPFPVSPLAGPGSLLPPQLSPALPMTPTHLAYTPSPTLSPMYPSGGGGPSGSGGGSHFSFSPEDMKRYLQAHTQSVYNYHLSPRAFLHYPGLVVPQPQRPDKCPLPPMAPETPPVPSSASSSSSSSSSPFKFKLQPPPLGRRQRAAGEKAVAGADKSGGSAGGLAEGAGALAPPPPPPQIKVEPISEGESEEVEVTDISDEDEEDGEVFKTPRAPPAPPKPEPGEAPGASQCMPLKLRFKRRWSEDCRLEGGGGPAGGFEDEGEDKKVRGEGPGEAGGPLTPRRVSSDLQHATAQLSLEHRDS
In a few lines: (§1)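 Sequencing on an Illumina NextSeq500 followed washing, crosslinking with 0.1% formaldehyde, proximity ligation (BsaI/T4 ligase, 1 h, 37 °C) and PCR amplification of pools that had been incubated for 30 min at room temperature with 200 nmole of a random double-stranded 16-mer DNA library in Tris/NaCl/DTT/glycerol buffer. Each pool held DNA-barcoded human transcription factors, expressed in yeast as GST fusions and captured on glutathione beads, plus a tag-only sample. Binding signal is a hexamer's read frequency for a factor divided by its frequency in the tag-only sample.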

Another test has as its target T2, ETV3L (Homo sapiens, UniProt Q6ZN32 1-361).
T2 sequence: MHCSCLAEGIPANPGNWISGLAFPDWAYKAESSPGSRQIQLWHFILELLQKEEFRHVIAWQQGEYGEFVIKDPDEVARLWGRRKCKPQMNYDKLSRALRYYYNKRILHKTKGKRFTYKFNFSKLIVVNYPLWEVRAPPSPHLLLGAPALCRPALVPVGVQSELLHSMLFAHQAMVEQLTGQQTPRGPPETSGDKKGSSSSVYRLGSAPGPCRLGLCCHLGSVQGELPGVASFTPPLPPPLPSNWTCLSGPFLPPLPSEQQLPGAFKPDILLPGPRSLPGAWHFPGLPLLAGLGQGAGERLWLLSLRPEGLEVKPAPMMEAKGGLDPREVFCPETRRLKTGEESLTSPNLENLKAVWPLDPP
A digest of the protocol: as §1

The target of the next test is T3, ETS2 (Homo sapiens, UniProt P15036 1-469).
T3 sequence: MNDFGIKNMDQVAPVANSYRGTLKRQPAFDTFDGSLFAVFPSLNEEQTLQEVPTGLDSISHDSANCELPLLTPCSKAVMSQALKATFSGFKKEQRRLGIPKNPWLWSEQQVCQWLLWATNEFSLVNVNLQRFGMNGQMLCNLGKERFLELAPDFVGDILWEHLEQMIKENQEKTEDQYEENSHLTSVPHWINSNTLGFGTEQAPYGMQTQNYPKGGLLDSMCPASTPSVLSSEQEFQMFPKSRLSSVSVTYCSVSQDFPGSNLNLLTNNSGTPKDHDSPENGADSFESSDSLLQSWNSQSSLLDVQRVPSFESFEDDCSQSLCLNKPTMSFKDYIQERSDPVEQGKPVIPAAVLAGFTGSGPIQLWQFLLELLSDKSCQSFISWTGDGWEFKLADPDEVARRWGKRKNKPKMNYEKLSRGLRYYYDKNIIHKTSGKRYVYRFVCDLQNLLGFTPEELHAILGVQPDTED
A digest of the protocol: as §1

In the next test the target is T4, SPDEF (Homo sapiens, UniProt O95238 1-335).
T4 sequence: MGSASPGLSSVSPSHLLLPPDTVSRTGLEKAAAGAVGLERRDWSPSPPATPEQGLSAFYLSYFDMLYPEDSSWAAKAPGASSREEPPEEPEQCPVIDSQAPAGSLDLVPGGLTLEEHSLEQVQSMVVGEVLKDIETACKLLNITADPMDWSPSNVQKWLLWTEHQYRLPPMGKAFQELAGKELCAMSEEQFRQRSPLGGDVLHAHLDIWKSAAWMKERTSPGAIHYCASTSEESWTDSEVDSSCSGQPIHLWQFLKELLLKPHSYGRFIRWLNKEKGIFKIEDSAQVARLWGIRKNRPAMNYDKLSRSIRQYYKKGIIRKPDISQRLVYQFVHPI
A digest of the protocol: as §1

A further test concerns the target T5, ETV7 (Homo sapiens, UniProt Q9Y603 1-341).
T5 sequence: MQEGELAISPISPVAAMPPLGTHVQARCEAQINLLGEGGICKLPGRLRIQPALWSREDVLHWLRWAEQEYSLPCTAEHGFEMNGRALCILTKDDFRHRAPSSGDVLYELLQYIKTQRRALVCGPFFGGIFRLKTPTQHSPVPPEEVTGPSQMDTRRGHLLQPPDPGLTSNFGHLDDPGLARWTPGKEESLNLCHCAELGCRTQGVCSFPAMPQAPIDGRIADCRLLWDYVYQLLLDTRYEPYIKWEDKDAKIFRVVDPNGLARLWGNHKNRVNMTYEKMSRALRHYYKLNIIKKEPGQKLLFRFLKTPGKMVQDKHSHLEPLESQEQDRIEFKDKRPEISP
In a few lines:
as §1

Another test has as its target T6, ELF5 (Homo sapiens, UniProt Q9UKW6-2 1-255).
T6 sequence: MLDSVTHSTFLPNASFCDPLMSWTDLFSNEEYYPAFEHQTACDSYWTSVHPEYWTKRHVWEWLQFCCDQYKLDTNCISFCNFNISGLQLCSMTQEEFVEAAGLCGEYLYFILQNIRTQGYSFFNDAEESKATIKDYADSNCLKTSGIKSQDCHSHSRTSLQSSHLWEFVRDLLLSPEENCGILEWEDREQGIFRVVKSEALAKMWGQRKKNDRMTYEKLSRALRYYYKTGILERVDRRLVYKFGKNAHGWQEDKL
A digest of the protocol:
as §1

A further test has as its target T7, ETV3 (Homo sapiens, UniProt P41162-2 1-143).
T7 sequence: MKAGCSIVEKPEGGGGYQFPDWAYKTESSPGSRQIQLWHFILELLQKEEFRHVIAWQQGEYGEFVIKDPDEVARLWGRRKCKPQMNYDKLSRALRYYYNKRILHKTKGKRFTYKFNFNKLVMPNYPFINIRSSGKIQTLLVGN
In a few lines:
as §1

For another test, the target named is ETV6 (Homo sapiens, UniProt P41212 1-452). A digest of the protocol:
as §1

Chain of ETV6 (P41212 whole entry): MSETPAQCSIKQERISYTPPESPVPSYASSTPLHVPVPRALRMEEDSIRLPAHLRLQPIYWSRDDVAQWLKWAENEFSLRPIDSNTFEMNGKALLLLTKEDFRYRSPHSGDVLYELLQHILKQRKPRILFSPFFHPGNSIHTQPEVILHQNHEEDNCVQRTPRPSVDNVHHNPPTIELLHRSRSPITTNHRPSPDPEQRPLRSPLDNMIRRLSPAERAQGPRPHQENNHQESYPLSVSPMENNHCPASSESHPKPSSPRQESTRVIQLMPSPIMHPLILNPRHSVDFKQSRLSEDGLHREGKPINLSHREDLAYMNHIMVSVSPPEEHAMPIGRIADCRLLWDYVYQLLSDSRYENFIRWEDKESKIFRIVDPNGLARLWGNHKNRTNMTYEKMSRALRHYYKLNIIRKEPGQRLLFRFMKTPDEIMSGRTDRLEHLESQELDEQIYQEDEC

For GAATTC, the binding signal with ERF is 1.38 fold enrichment (6-mer frequency, TF over GST control); with ETV3L it was 1.41 fold enrichment (6-mer frequency, TF over GST control); in the test with ETS2, 1.33 fold enrichment (6-mer frequency, TF over GST control); in the test with SPDEF it was 1.33 fold enrichment (6-mer frequency, TF over GST control); in the test with ETV7 it was 1.32 fold enrichment (6-mer frequency, TF over GST control); with ELF5, 1.32 fold enrichment (6-mer frequency, TF over GST control). Moreover, the binding signal with ETV3 is 1.35 fold enrichment (6-mer frequency, TF over GST control); with ETV6, 1.2 fold enrichment (6-mer frequency, TF over GST control).
With GTAACA, the binding signal was 1.1 fold enrichment (6-mer frequency, TF over GST control) in the test with ERF; 1.07 fold enrichment (6-mer frequency, TF over GST control) with ETV3L; 1.08 fold enrichment (6-mer frequency, TF over GST control) with ETS2; 1.14 fold enrichment (6-mer frequency, TF over GST control) in the test with SPDEF; 1.08 fold enrichment (6-mer frequency, TF over GST control) with ETV7; 1.1 fold enrichment (6-mer frequency, TF over GST control) with ELF5. Moreover, the binding signal with ETV3 is 1.15 fold enrichment (6-mer frequency, TF over GST control); with ETV6, 1.09 fold enrichment (6-mer frequency, TF over GST control).
As for TATCGC, the binding signal with ERF was 1.18 fold enrichment (6-mer frequency, TF over GST control); with ETV3L, 1.15 fold enrichment (6-mer frequency, TF over GST control); in the test with ETS2, 1.1 fold enrichment (6-mer frequency, TF over GST control); with SPDEF, 1.17 fold enrichment (6-mer frequency, TF over GST control); with ETV7 it was 1 fold enrichment (6-mer frequency, TF over GST control); with ELF5, 1.19 fold enrichment (6-mer frequency, TF over GST control). The binding signal with ETV3 was 1.13 fold enrichment (6-mer frequency, TF over GST control); with ETV6 it was 1.08 fold enrichment (6-mer frequency, TF over GST control).
As to TGGAAA, the binding signal with ERF is 1.08 fold enrichment (6-mer frequency, TF over GST control); with ETV3L, 1.2 fold enrichment (6-mer frequency, TF over GST control); with ETS2, 1.1 fold enrichment (6-mer frequency, TF over GST control); with SPDEF, 1.04 fold enrichment (6-mer frequency, TF over GST control); with ETV7, 1.19 fold enrichment (6-mer frequency, TF over GST control); in the test with ELF5, 1.12 fold enrichment (6-mer frequency, TF over GST control). The binding signal is 1.08 fold enrichment (6-mer frequency, TF over GST control) in the test with ETV3 and 1.23 fold enrichment (6-mer frequency, TF over GST control) with ETV6.
For AACACG, the binding signal is 1.14 fold enrichment (6-mer frequency, TF over GST control) with ERF; 1.15 fold enrichment (6-mer frequency, TF over GST control) with ETV3L; 1.25 fold enrichment (6-mer frequency, TF over GST control) with ETS2; 1.22 fold enrichment (6-mer frequency, TF over GST control) with SPDEF; 1.13 fold enrichment (6-mer frequency, TF over GST control) with ETV7; 1.22 fold enrichment (6-mer frequency, TF over GST control) with ELF5. Further, the binding signal in the test with ETV3 was 1.3 fold enrichment (6-mer frequency, TF over GST control); in the test with ETV6 it was 1.23 fold enrichment (6-mer frequency, TF over GST control).
As for GATGTC, the binding signal is 1.29 fold enrichment (6-mer frequency, TF over GST control) in the test with ERF; 1.31 fold enrichment (6-mer frequency, TF over GST control) with ETV3L; 1.33 fold enrichment (6-mer frequency, TF over GST control) with ETS2; 1.53 fold enrichment (6-mer frequency, TF over GST control) in the test with SPDEF; 1.27 fold enrichment (6-mer frequency, TF over GST control) with ETV7; 1.42 fold enrichment (6-mer frequency, TF over GST control) in the test with ELF5. Further, the binding signal is 1.32 fold enrichment (6-mer frequency, TF over GST control) in the test with ETV3 and 1.21 fold enrichment (6-mer frequency, TF over GST control) with ETV6.
As for CGCTAC, the binding signal was 1.24 fold enrichment (6-mer frequency, TF over GST control) in the test with ERF; 1.17 fold enrichment (6-mer frequency, TF over GST control) with ETV3L; 1.24 fold enrichment (6-mer frequency, TF over GST control) in the test with ETS2; 1.21 fold enrichment (6-mer frequency, TF over GST control) in the test with SPDEF; 1.2 fold enrichment (6-mer frequency, TF over GST control) with ETV7; 1.16 fold enrichment (6-mer frequency, TF over GST control) in the test with ELF5. The binding signal is 1.16 fold enrichment (6-mer frequency, TF over GST control) with ETV3 and 1.27 fold enrichment (6-mer frequency, TF over GST control) with ETV6.
